Source: PubChem
H9c2 protect: protects H9c2 cardiomyocytes from peroxide injury. AID 588492. 0.63% of 360,000 active. protection from H2O2 cell death, % at 20 µM. H2O2 injury protection, ATPLite, 2 h;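 active = compounds giving at least 50% protection of heart cells from peroxide-induced death in the single-dose screen, raw or plate-pattern-corrected value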
Mot1-301 SUMO: blocks SUMOylation pathway, rescuing yeast Mot1-301 growth; S. cerevisiae Mot1-301 growth rescue, ATP luminescence, 38.5C; percent above DMSO median, 100 means doubled; growth rescue, % at 18.8 µM; 1% of 320,000 active; AID 2716;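 active = every valid replicate shows activation above 250% relative to neutral control wells; inactive = the rest, any valid replicate at or below 250%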
FAS-TE inh: blocks the thioesterase domain of human fatty acid synthase | P49327 | recombinant FAS-TE, OMFH fluorogenic substrate, fluorescence endpoint | inhibition, % at 15 µM | 0.67% of 360,000 active;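 active = compounds whose normalised, plate-corrected inhibition of enzyme fluorescence in the single-dose primary screen is 50% or more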
aDG glyco act: alpha-DG glycosylation activation; 0.22% of 360,000 active; Pro5-aDG cells, alpha-DG glycosylation AlphaScreen (IIH6); 0% Pro5, 100% B10-LARGE cell signal; activation, % at 10 µM; AID 624168;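 active = activation of at least 8% versus controls, or a plate z-score of at least 8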;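 note: Pro5 are CHO cells carrying HIG-tagged alpha-DG that lacks glycosylation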
Yeast superoxide: lowers age-related superoxide in aged yeast cells. S. cerevisiae aged cells, superoxide DHE fluorescence; hits give low values. superoxide response (% of plate mean), % at 10 µM. 0.18% of 330,000 active;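 active = superoxide response under a set limit, about three screen SD below normal, cut at about 65% in these data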;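 note: yeast aged for seven days with compound at 30 °C before DHE staining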
MPTP block: inhibitors of mitochondrial permeability transition pore; 1.4% of 360,000 active; inhibition, % at 10 µM; isolated mouse mitochondria, Ca2+ swelling absorbance, 30 min; AID 602449;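 active = inhibition of 50% or more, scaled per plate between neutral and stimulator controls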
Rh123 counter: mitochondrial membrane potential, counter-screen. 78% of 5,000 active. shares compounds with MPTP block. inhibition, % at 10 µM. isolated mitochondria, Rhodamine 123 fluorescence. AID 624504; in the data active = inhibition above about 22%
aDG conf: alpha-DG glycosylation activation, confirmation | Pro5-aDG cells, IIH6 AlphaLISA; scaled to LARGE-overexpressing B10 cells as 100% | shares compounds with aDG glyco act | AID 651671 | 17% of 600 active | activation, % at 10 µM (by protocol);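 active = activation of at least 7% in one or more replicates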;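 note: cells exposed to compound for two days before detection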
A number is an active result; - = inactive; . = no result given. Sampled rows, rich in hits. Any-hit rate of the full collection: about 3.8%.

SMILES	H9c2 protect	Mot1-301 SUMO	FAS-TE inh	aDG glyco act	Yeast superoxide	MPTP block	aDG conf	others
CCOC(=O)N1CCN(S(=O)(=O)N2CCCC(C(=O)NCc3ccccc3OCC)C2)CC1 (stereo not given)	-	.	-	-	.	-	.
C[C@@H]1CN([C@H](C)CO)C(=O)CCCn2nncc2CO[C@@H]1CN(C)C(=O)C1CC1	-	.	-	-	.	-	.
COC(=O)[C@]12CCCCC=C1N(Cc1cccc3ccccc13)C(=O)[C@H](CC(=O)NCCC(C)C)C2	.	.	-	5.6	.	-	-
CC(CNC(=O)c1cc(COc2ccc3ncccc3c2)on1)c1ccccc1 (stereo not given)	-	-	-	4.7	-	99	-	Rh123 counter=102
COc1cc(NC(=O)c2cc(OC)c(OC)c(OC)c2)cc(-n2cnnn2)c1	-	-	-	-	-	-	.
CC(=O)Nc1ccc2nc(NS(=O)(=O)c3ccc(C)cc3)sc2c1	-	-	-	-	-	-	.
Cc1ccc([C@@H]2CC(=O)[C@@H]3CN(S(=O)(=O)c4ccccc4C)[C@H](c4ccc(Cl)cc4)C[C@@H]3N2S(=O)(=O)c2ccc(C)cc2)cc1	-	.	-	-	.	58.1	.	Rh123 counter=77.1
c1ccc(Oc2nc(-c3ccccn3)nc3ccccc23)cc1	-	-	-	2.4	-	-	2.8
CCc1nc2ccc(C(=O)NC3CCN(Cc4ccccc4)CC3)cn2c1N(C)Cc1cc2ccccc2s1	-	.	-	6.4	.	-	10.9
CCC(O)C1CCN(C(=O)c2cc(COc3ccc4ncccc4c3)on2)CC1 (stereo not given)	-	-	-	-	-	91.9	.	Rh123 counter=102.2
Cc1ccccc1CN(CC(=O)Nc1cccc([N+](=O)[O-])c1)S(=O)(=O)c1ccc(Cl)cc1	-	-	-	-	-	89.3	.	Rh123 counter=79.8
OCC1OC(n2cnc3c(NCc4ccccc4O)ncnc32)C(O)C1O (stereo not given)	-	.	-	-	.	-	.
CCOc1ccc(NC(=O)CSc2nc3ccsc3c(=O)n2Cc2ccc(C(=O)O)cc2)cc1	-	.	-	-	.	-	.
CNCCCC1c2ccccc2C=Cc2ccccc21	-	-	-	-	-	-	.
Cc1ccc(S(=O)(=O)N2CCC(NC(=O)OC(C)C)CC2)cc1	-	-	-	-	-	-	.
NC(=O)/C=C\C(=O)Nc1cccc(C(F)(F)F)c1	-	-	-	-	-	-	.
COCC1CCN(C(=O)c2cc(COc3ccc(-n4cncn4)cc3)on2)C1 (stereo not given)	-	-	-	-	-	-	.
C[C@H](CO)N1C[C@H](C)[C@@H](CN(C)S(=O)(=O)c2ccc(Oc3ccccc3)nc2)OCc2cn(nn2)CCCC1=O	-	.	-	-	.	-	.
O=[N+]([O-])c1ccc(S(=O)(=O)Nc2ccc(-c3ccc(N4CCCC4)nn3)cc2)cc1	-	-	-	-	-	-	.
Cc1nnc(-c2ccc(N3CCOCC3)c([N+](=O)[O-])c2)o1	-	-	-	-	-	-	.
O=C(Cc1cccc(C(F)(F)F)c1)NCc1cccnc1	-	-	-	-	-	-	.
OCCCNc1ncnc2c1ncn2[C@H]1CN(Cc2ccc(Cl)cc2)C[C@@H](CO)O1	-	.	-	-	.	-	.
CC(C)(C)c1nnc(NC(=O)Nc2ccc(Cl)cc2)s1	-	-	-	2.2	-	58.0	-	Rh123 counter=85.6
CCOc1ccccc1C(=O)Oc1ccc2ccc(=O)oc2c1	-	-	-	-	-	-	.
CCOC(=O)C(/C(N)=N/C(=O)Nc1ccccc1)=C(\C)O	-	-	-	2.9	-	-	-
SMILES	H9c2 protect	Mot1-301 SUMO	FAS-TE inh	aDG glyco act	Yeast superoxide	MPTP block	aDG conf	others
O=C(Cn1cnc2ccccc21)Nc1ccc(SC(F)F)cc1	-	-	-	10	-	93	-	Rh123 counter=87
O=S(=O)(c1ccc(Cl)cc1)N1CCN(c2ncnc3sccc23)CC1	-	-	-	4.8	-	70.1	-	Rh123 counter=94.3
C/C(=N\NC(=O)c1ccc(-c2ccccc2)cc1)C1C(=O)c2ccccc2C1=O	-	-	-	-	-	76	.	Rh123 counter=43
CCCCCC(=O)N1CC2(CC(c3cccc(NC(=O)CC(c4ccccc4)c4ccccc4)c3)=NO2)C[C@@H]1C(N)=O (stereo not given in full)	-	-	-	-	-	-	.
NS(=O)(=O)c1ccc(CCNCc2cc(Br)ccc2OCc2ccccc2F)cc1	-	-	-	7.6	-	78.3	-	Rh123 counter=65.6
Cc1ccc(C2(c3noc(CN4CCC(c5ccncc5)CC4)n3)CCCC2)cc1	-	-	-	6.0	-	69.3	-	Rh123 counter=46.4
COc1ccccc1CN1CCN(C(=O)c2cccc3ccccc23)CC1	-	-	-	-	-	-	.
OC1(c2ccc(OC(F)F)cc2)CSC(=Nc2cccnc2)N1C1CC1 (stereo not given)	-	-	-	6.9	-	-	-
CCOc1ccc(C(=O)N/N=C(/C)C2C(=O)c3ccccc3C2=O)cc1	-	-	-	-	-	-	.
CCCCc1c(-c2ccccc2OC)ncn1Cc1cccc(-c2ccccc2)c1	.	.	-	11	.	-	-
O=C(Nc1ccc(Cl)cc1)Nc1ccccc1Sc1ncc([N+](=O)[O-])s1	-	-	-	-	-	85.8	.	Rh123 counter=72.8
Cn1c(Br)nc2c1c(=O)n(Cc1ccccc1)c(=O)n2C	-	-	-	2.4	-	-	-
C=CCNC(=S)N/N=C/c1ccc(C(C)(C)C)cc1	-	.	-	8.6	.	-	-
CNc1nc(-c2c[nH]c3ccccc23)cs1	-	-	-	10.9	-	-	7.9
O=C(NNc1ccnc2cc(Cl)ccc12)C1CCCCC1	-	-	-	10.0	-	99.2	-	Rh123 counter=90.3
COc1ccc(CCN2C(=O)CSC2=Nc2ccc(C(C)C)cc2)cc1OC	-	-	-	2.9	-	90.3	-	Rh123 counter=94.2
O=C(N=C1SC2CS(=O)(=O)CC2N1c1cccc(Cl)c1)C1CCCO1 (stereo not given)	-	-	-	-	-	-	.
CC1C(C)N(C(=O)CCCl)c2ccccc2N1C(=O)CCCl (stereo not given)	-	.	-	-	.	-	.
Cc1nn(C)c(C(=O)NCc2ccc(Cl)cc2)c1Cl	-	-	-	4.9	-	93.3	-	Rh123 counter=86.1
COc1ccc(OC)c(NC(=O)C2(C)CCN2C(=O)C2(c3ccccc3)CCCC2)c1 (stereo not given)	-	.	-	-	.	-	.
Cc1ccc(S(=O)(=O)NC(=O)NCc2ccccn2)cc1	-	-	-	51.4	-	-	-
O=C(/C=C/c1ccc2c(c1)OCO2)c1ccc(F)cc1	-	-	-	-	.	-	.
O=C(COc1ccc2ccccc2c1)Nc1ccncc1	-	-	-	-	-	97.9	.	Rh123 counter=99.8
Clc1ccc(CNCCCSc2ncccn2)cc1Cl	-	-	-	2.4	-	-	-
CC(C)(C)n1ncc2c(=O)n(Cc3cccc(Cn4cnc5c(cnn5C(C)(C)C)c4=O)c3F)cnc21	-	-	55.4	-	-	95.2	.	Rh123 counter=87.4
